# Measurements as given in PubChem BioAssay (NCI).
# This is part of a sample that, as a whole, favours compounds with a hit. Of some 83,000 tested, about 20% had one in any assay.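 Step 1: grow cells in 96-well plates. Step 2: add test compound at a single concentration. Step 3: incubate 48 h. Step 4: record percent growth.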 The source made the active and inactive calls. The calls were made as follows: active = growth percent below 10; inactive = the rest.
# System: DU-145 prostate
# Test: NCI-60 one-dose screen, 48 h (100 = growth as untreated, 0 = no growth, -100 = all killed)
# Conditions: 10 µM unless noted
row,Compound,growth
1,CC1(C)NCCC[C@]2(C)[C@H]3CC=C4[C@@H]5C[C@](C)(COC(=O)c6ccccc6C(=O)O)CC[C@]5(C)CC[C@@]4(C)[C@]3(C)CC[C@@H]12,79.3% (inactive)
2,COc1ccccc1Nc1nnc(COc2ccc(CNC(=O)CCCC/C=C/C(C)C)cc2OC)o1,99% (inactive)
3,Cc1c(CN(C)C)cc(C(C)C)cc1C(C)C,113% (inactive)
4,COC1=C(OC)C(=O)c2ccccc2C1=O,112% (inactive)
5,COc1ccc(C(=O)CN2C(=O)NC(c3ccccc3)(c3ccccc3)C2=O)cc1,116% (inactive)
6,CCNc1nnc(COc2ccc(CNC(=O)CCCC/C=C/C(C)C)cc2OC)o1,109% (inactive)
7,CCS(=O)(=O)OCCO[C@H]1Cc2cc3ccc(=O)oc3cc2OC1(C)C,103% (inactive)
8,CC(C)OC(=O)[C@H](C)N[P@@](=O)(OC[C@@]1(C)O[C@@H](n2cc(F)c(N)nc2=O)C[C@@H]1O[P@](=O)(N[C@@H](C)C(=O)OC(C)C)Oc1ccccc1)Oc1ccccc1,103% (inactive)
9,CC[C@@H](C)/C=C(C)/C=C/C(=O)c1c(O)c(-c2ccc(OC(=O)[C@@]34CC[C@@](C)(C(=O)O3)C4(C)C)cc2)cn(O)c1=O,10.8% (inactive)
10,COc1ccc(Cn2cc3c(c2-c2ccccc2)CCc2cnoc2-3)cc1OC,21.3% (inactive)
11,COc1ccc(Cn2cc3c(c2)-c2oncc2CC3)cc1OC,10.3% (inactive)
12,Cc1cc(CSc2ccc(Cl)cc2)ccc1N,88.5% (inactive)
13,O=C(/C=C1\C(=O)N(Cc2ccccc2)c2ccccc21)c1ccc(OCCN2CCCCC2)cc1,47.5% (inactive)
14,CCCCN(CCCC)CC(O)CN(CC)CC (stereo unspecified),113% (inactive)
15,COc1ccc(/C=C2\CCCC3=C2N=C2SC=NN2C3c2ccc(OC)c(OC)c2)cc1OC (stereo unspecified),24.9% (inactive)
16,CC1(c2ccc(Br)cc2)NC(=O)NC1=O (stereo unspecified),111% (inactive)
17,COc1ccc(Cn2cc3c(c2-c2ccc(OC)cc2)CCc2cnoc2-3)cc1,10.5% (inactive)

row,Compound,growth
1,O=S(=O)(O)c1ccc2c(c1)Sc1cc(S(=O)(=O)O)ccc1O2,116% (inactive)
2,NNC(=S)N1N=C(c2cc3ccccc3o2)CC1c1c[nH]c2ccccc12 (stereo unspecified),50.9% (inactive)
3,O=C(O)c1occ(Cl)c1Cl,114% (inactive)
4,Cc1nnc(-c2cc3c(ccc4ccccc43)oc2=O)c2cn(-c3ccc(Cl)cc3)nc12,107% (inactive)
5,O=C(/C=C/c1c[nH]c2ccccc12)c1cc2ccccc2o1,95.6% (inactive)
6,C=CCN(C)C,119% (inactive)
7,Cc1c(C(N)=O)sc2c1c(=O)n(Cc1ccccc1)c1nnc(S(C)(=O)=O)n21,101% (inactive)
8,COc1ccc(/C=C2\SC(=O)N(Cc3cc(=O)oc4ccc(OC)cc34)C2=O)cc1,91.3% (inactive)
9,CC1(C)Oc2cc3oc(=O)ccc3cc2C[C@@H]1OCCOS(=O)(=O)c1ccc(C#N)cc1,103% (inactive)
10,CC1=C[C@@H]2c3c(c(O)c(O)c4oc5cc(O)cc(O)c5c(=O)c34)[C@@H](c3cc(O)c(O)c4oc5cc(O)cc(O)c5c(=O)c34)[C@@H]2C(C)(C)C1,20.7% (inactive)
11,C=C(C)[C@@H]1CC[C@]2(COC(=O)c3ccccc3C(=O)O)CC[C@]3(C)[C@H](CC[C@@H]4[C@@]5(C)CCCNC(C)(C)[C@@H]5CC[C@]43C)[C@@H]12,65.9% (inactive)
12,O=S(=O)(Cc1cccc2c(CS(=O)(=O)c3ccc(Cl)cc3)cccc12)c1ccc(Cl)cc1,91.2% (inactive)
13,COC(=O)/C=C/c1cc(O)c2oc(-c3ccc(O)c(O)c3)c(C(=O)OC)c2c1,17.5% (inactive)
14,COC(=O)Nc1nc2ccc(C(=O)c3ccccc3N(C)C3COC3)cc2[nH]1,33.7% (inactive)
15,COc1ccccc1Cn1cc2c(c1)-c1oncc1CC2,22.5% (inactive)
16,CC([C@H]1CC=C2C3CCC4=C[C@@H](N(C)C)CC[C@]4(C)C3CC[C@@]21C)N(C)C (stereo partly specified),57% (inactive)
17,O=C1c2ccccc2CCc2ccccc21,104% (inactive)

# System: K-562 leukemia
# Test: as above
# Conditions: 10 µM unless noted
row,Compound,growth
1,COc1ccccc1Nc1nnc(COc2ccc(CNC(=O)CCCC/C=C/C(C)C)cc2OC)o1,67.9% (inactive)
2,CCCCCCCCCCCCCCCCC(=O)O.CCCCCCCCCCCCCCCCCC(=O)O.CCCCCCCCCCCCCCCCCC(=O)O.CCCCCCCCCCCCCCCCCC(=O)O.CCCCCCCCCCCCCCCCCC(=O)O.CO[CH-]OC12COC1CC(O)C1(C)C(O)C(OC(C)O)C3=C(C)C(OC(=O)C(O)C([NH-])c4ccccc4)CC(O)(C(OC(=O)c4ccccc4)C21)C3(C)C.[Cu+].[Zn].[Zn].[Zn].[Zn].[Zn] (stereo unspecified),8.31% (active)
3,CCNc1nnc(COc2ccc(CNC(=O)CCCC/C=C/C(C)C)cc2OC)o1,91.6% (inactive)
4,COc1cc(-c2nc(/C=C3/C(=O)Nc4ccccc43)c3ccccn23)cc(OC)c1OC,52.2% (inactive)
5,COc1ccc(Cn2cc3c(c2-c2ccccc2)CCc2cnoc2-3)cc1OC,14.1% (inactive)
6,COc1ccc(Cn2cc3c(c2)-c2oncc2CC3)cc1OC,16.9% (inactive)
7,Cc1cc(CSc2ccc(Cl)cc2)ccc1N,99.6% (inactive)
8,O=C(/C=C1\C(=O)N(Cc2ccccc2)c2ccccc21)c1ccc(OCCN2CCCCC2)cc1,2.2% (active)
9,CCCCN(CCCC)CC(O)CN(CC)CC (stereo unspecified),92.4% (inactive)
10,COc1ccc(/C=C2\CCCC3=C2N=C2SC=NN2C3c2ccc(OC)c(OC)c2)cc1OC (stereo unspecified),26.9% (inactive)
11,O=C1C(Cl)=C(SC2=NCCN2)C(=O)c2ccccc21,65% (inactive)
12,COc1ccc(Cn2cc3c(c2-c2ccc(OC)cc2)CCc2cnoc2-3)cc1,14.7% (inactive)
13,Cc1ccc(C(=O)NN)cc1,91.6% (inactive)
14,O=S(=O)(O)c1ccc2c(c1)Sc1cc(S(=O)(=O)O)ccc1O2,100% (inactive)
15,NNC(=S)N1N=C(c2cc3ccccc3o2)CC1c1c[nH]c2ccccc12 (stereo unspecified),9.64% (active)
16,O=C(O)c1occ(Cl)c1Cl,101% (inactive)
17,Cc1nnc(-c2cc3c(ccc4ccccc43)oc2=O)c2cn(-c3ccc(Cl)cc3)nc12,80.6% (inactive)
18,O=C(/C=C/c1c[nH]c2ccccc12)c1cc2ccccc2o1,37.2% (inactive)
19,COc1ccc(/C=C2\SC(=O)N(Cc3cc(=O)oc4ccc(OC)cc34)C2=O)cc1,54.2% (inactive)
20,CCCCCC(=C/c1ccccc1)/C=N/N=C(N)N,5.26% (active)
21,O=S(=O)(Cc1cccc2c(CS(=O)(=O)c3ccc(Cl)cc3)cccc12)c1ccc(Cl)cc1,83.2% (inactive)
22,COc1ccccc1Cn1cc2c(c1)-c1oncc1CC2,15.9% (inactive)
